High-throughput results: PubChem, National Center for Advancing Translational Sciences (NCATS)
HT1080-NT tox – kills 2HG-producing HT-1080-NT fibrosarcoma cells; HT-1080-NT fibrosarcoma viability, CellTiter-Glo ATP luminescence, 48 h; Potency, µM (highest dose often 46.1 µM), without a hit: top-dose activity, negative = less viability, hits mostly cytotoxic; hit rate 1.6% among 360,000; AID 686970;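 further: NT is the 2HG producing partner of a matched IDH1 knockdown line; potency means the concentration at half of the fitted maximal effect; 0% = DMSO-treated cells and -100% = media-only wells without cells; nearly all actives have a fitted effect of over 55% in size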
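HT-1080-NT fibrosarcoma cells (2HG-overproducing), 750 cells/well in RPMI with 5% FBS, dosed after 2 h and incubated 48 h at 37C. CellTiter-Glo luminescence normalized to DMSO and no-cell wells; concentration-response curves fitted and classed.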
DT40 TDP1 no CPT – qHTS for Inhibitors of human tyrosyl-DNA phosphodiesterase 1 (TDP1): qHTS in cells in absence of CPT; hit rate 15% among 420,000; Potency, µM (doses to about 46.2 µM), for the others: at the top dose activity change, negative = growth inhibition, hits mostly inhibitors; DT40 Tdp1-/- hTDP1 cells, no CPT, ATP luminescence, 48 h; further: potency means the concentration at half of the fitted maximal effect; nearly all actives have a fitted effect of over 55% in size
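Camptothecin absent (DMSO only). Human TDP1-complemented DT40 knockout cells, 400 cells/well, 37 °C for minimum 48 hr; ATP measured via CellTiter-Glo, 30 min dark incubation, luminescence.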
HT1080 IDH1KD tx – kills HT-1080 cells with IDH1 knockdown; HT-1080 IDH1 knockdown viability, ATP luminescence, 48 h; Potency, µM (doses to about 46.1 µM), for the others: top-dose activity, negative = toxicity, usual class: cytotoxic; hit rate 2% among 360,000; AID 686971;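 further: potency means the concentration at half of the fitted maximal effect; 0% = DMSO wells and -100% = cell-free medium wells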
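Luminescent ATP read-out (CellTiter-Glo, 10 min at room temperature) after 48 h compound exposure at 37 °C gave viability of IDH1-knockdown HT-1080 cells. Activity was normalised to DMSO and cell-free wells, then fitted as concentration-response curves.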
ALOX12 inh – ALOX12 (human) lipoxygenase inhibition; P18054; purified 12hLO, xylenol orange hydroperoxide absorbance; Potency, µM (top dose mostly 108 µM), without a hit: top-dose activity change, negative = inhibition, usual class: inhibitors; hit rate 1.1% among 580,000; further: potency means the concentration at half of the fitted maximal effect
Target sequence (P18054 whole entry, looked up): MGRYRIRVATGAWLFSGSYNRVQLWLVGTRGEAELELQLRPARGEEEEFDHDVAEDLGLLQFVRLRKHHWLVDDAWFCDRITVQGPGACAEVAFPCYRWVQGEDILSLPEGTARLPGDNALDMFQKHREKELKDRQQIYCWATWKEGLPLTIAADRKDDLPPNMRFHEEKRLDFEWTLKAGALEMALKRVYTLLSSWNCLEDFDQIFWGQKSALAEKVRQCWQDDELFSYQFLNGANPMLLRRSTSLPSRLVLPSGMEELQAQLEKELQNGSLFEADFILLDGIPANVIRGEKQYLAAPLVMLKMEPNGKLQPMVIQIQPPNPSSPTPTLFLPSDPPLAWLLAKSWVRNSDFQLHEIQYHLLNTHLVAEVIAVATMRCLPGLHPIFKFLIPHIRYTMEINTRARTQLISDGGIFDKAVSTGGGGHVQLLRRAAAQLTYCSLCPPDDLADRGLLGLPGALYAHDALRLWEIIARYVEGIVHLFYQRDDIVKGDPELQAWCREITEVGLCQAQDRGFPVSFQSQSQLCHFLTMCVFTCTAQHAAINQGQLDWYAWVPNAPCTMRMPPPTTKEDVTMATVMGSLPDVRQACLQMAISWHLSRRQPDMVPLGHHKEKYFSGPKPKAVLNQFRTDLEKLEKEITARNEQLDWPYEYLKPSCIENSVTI
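Purified human 12hLO at 150 nM in 25 mM Hepes, 0.01% Triton X-100, pH 7.0, preincubated 15 min at room temperature with compound. Reaction started with 40 uM arachidonic acid, 30 min at room temperature. Hydroperoxide measured by Fe-xylenol orange, 573/405 nm absorbance ratio.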
DT40 TDP1 CPT – growth inhibition of DT40 Tdp1-/-;hTDP1 cells with camptothecin (screen for TDP1 inhibitors); chicken DT40 Tdp1-/-;hTDP1 cells + 20 nM CPT, ATP luminescence, 48 h; Potency, µM (highest dose often 46.2 µM), for inactives: at the highest dose activity change, negative = growth inhibition, hits mostly inhibitors; hit rate 12% among 420,000; further: potency means the concentration at half of the fitted maximal effect; nearly all actives have a fitted effect of over 55% in size
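Chicken DT40 Tdp1-/- cells stably complemented with human TDP1 were seeded at 400 cells/well in medium containing 20 nM camptothecin, exposed to pin-transferred compounds, and grown at 37 °C for at least 48 hr. Viability was read as ATP luminescence.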
IL-1B inflam inh – blocks inflammasome-driven IL-1 beta release | activity change, % at 57.5 µM | hit rate 4.7% among 360,000 | THP-1 LPS/ATP IL-1B secretion, AlphaLISA, 16 h; active compounds read low; in the data active means activity change below about -50%; inconclusive means mostly about -30% to -49%
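THP-1 cells pretreated 1 hr with compounds (up to 57.5 uM final), then stimulated with LPS (250 ng/mL final) plus ATP (1.25 mM final); secreted IL-1B measured by AlphaLISA after 16 hr, decreased signal indicating inhibition.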
* = called active by the depositor; ? = inconclusive; . = no result given; [ ] = another dose, or the depositor's remark. Shown is part of a subset that was picked to be rich in hits. Unless noted, the call rests on the fitted dose curve; in most records, active means well fitted curve in the direction sought with a large enough effect; inconclusive means small, poorly fitted or top-dose-only effect, or another doubt; inactive means no such curve, though single readings can be large; an effect the other way counts as inactive or inconclusive. Unless noted, on the % scale 0 is the no-effect control and ±100 the full control effect.

SMILES	HT1080-NT tox	DT40 TDP1 no CPT	HT1080 IDH1KD tx	ALOX12 inh	DT40 TDP1 CPT	IL-1B inflam inh
CCOc1ccc(-c2nnc(-c3snc(-c4ccc(F)cc4)c3N=CN(C)C)o2)cc1	-4%	-21%	-2%	0%	-21%	11
CCN(CC)S(=O)(=O)c1cccc(NC(=O)c2ccc3ccccc3n2)c1	.	.	.	42%	.	.
Cc1ccc(-c2nccc(N3CCC(O)C3)n2)c(C)c1 (stereo unspecified)	.	.	.	35µM*	.	.
COC(=O)c1ccc(-n2c(C)cc(C(=O)CSc3cccc[n+]3[O-])c2C)cc1	-2%	?	-18%	-11%	-25%	11
CSS(=O)(=O)c1cccc2cccnc12	-12%	5.8µM*	-4%	?	5.8µM*	-8
COc1cccc(NC(=O)N2CCCC(Cn3cnc4cccnc43)C2)c1 (stereo unspecified)	.	.	.	-3%	.	.
NS(=O)(=O)c1ccc(NC(=O)COC(=O)c2cnc(Cl)c(Cl)c2)cc1	3%	-19%	-3%	-1%	-9%	-75*
CCN1CCCC1CNC(=O)C(=O)Nc1ccc2cc[nH]c2c1 (stereo unspecified)	.	.	.	3%	.	.
O=C(N/N=C\c1ccc(CNS(=O)(=O)c2ccccc2)o1)C(=O)Nc1ccc(F)cc1	1%	?	-17%	-4%	?	32
Cc1c(Cl)cccc1NC(=S)NC1CCN(Cc2ccccc2)CC1	-21%	?	-12%	?	?	-73*
O=C(CNC(=O)C1COc2ccccc2O1)N/N=C/c1ccc(O)cc1O (stereo unspecified)	-14%	6.5µM*	?	-7%	6.5µM*	76
Cc1ccc(C)c(Oc2nc(-c3ccncc3)nc3ccccc23)c1	.	.	.	-6%	.	.
O=C(NCC1CCCO1)c1ccc(NC(=O)c2ccc([N+](=O)[O-])cc2)cc1 (stereo unspecified)	-1%	-20%	-2%	18%	-2%	12
Fc1cccc(-c2cncc(N3CCN(CCN4CCCC4)CC3)n2)c1	-21%	?	?	?	?	-9
COc1cc(CNCCO)ccc1OCCc1ccccc1	-19%	26µM*	-23%	15%	?	-18
COc1ccc(/C=C/CN2CCN(Cc3ccccc3)C(CCO)C2)cc1 (stereo unspecified)	-3%	-22%	-17%	-6%	-7%	-8
O=C(CNC(=O)c1ccccc1Cl)N/N=C/c1ccc([N+](=O)[O-])s1	?	21µM*	23µM*	-1%	21µM*	-56*
O=C(CCNC(=O)c1ccccc1Cl)NN=Cc1ccccc1[N+](=O)[O-]	-2%	?	1%	-9%	?	-9
COc1ccccc1Nc1nnc(-c2cc3cccc(OC)c3oc2=O)s1	.	.	.	-24%	.	.
COC(=O)c1c(-c2ccc(F)cc2)csc1NC(=O)c1ccc(OC)cc1	.	.	.	14%	.	.
COc1ccc(/C=C/C(=O)c2ccc(C(=O)/C=C/c3ccc(OC)c(OC)c3)cc2)cc1OC	-10%	5.8µM*	0%	0%	7.3µM*	-25
O=C(CSc1n[nH]c(-c2cc(Br)ccc2O)n1)N1CCCCC1	.	.	.	52%	.	.
Cn1nc(C(=O)NNc2c(F)c(F)cc(F)c2F)c2ccccc2c1=O	-2%	1.5µM*	-3%	-5%	-16%	42
c1cnc2c(c1)ncn2C1CCCC1	.	.	.	38%[176 µM]	.	.
COc1ccccc1/C=C/CN1CCC(Oc2cc(C(=O)NC3CC3)ccc2OC)CC1	-1%	2.1µM*	2%	-4%	?	-8
SMILES	HT1080-NT tox	DT40 TDP1 no CPT	HT1080 IDH1KD tx	ALOX12 inh	DT40 TDP1 CPT	IL-1B inflam inh
Cc1ccc(CN(C)C2CCc3nn(C)c(=O)n3CC2)o1 (stereo unspecified)	.	.	.	42%	.	.
O=C(/C=C/c1cccc(Cl)c1)c1cc2ccccc2oc1=O	.	.	.	-13%	.	.
Cc1ccc(CC(=O)Nc2cccc(-c3nnc4n3CCCC4)c2)cc1	.	.	.	40%	.	.
Cc1nc2cc(F)ccc2cc1C(=O)NC(C1CC1)C1CC1	.	.	.	25%	.	.
O=C(/C=C/c1ccccc1)C1=C(O)C(=O)N(CCO)C1c1ccc2c(c1)OCO2 (stereo unspecified)	20%	18%	3%	7.9µM*	12%	-13
CC(C)c1ccc(-c2cc(C(=O)O)[nH]n2)cc1	.	.	.	-22%	.	.
O=C1N/C(=N/S(=O)(=O)c2ccccc2)S/C1=C/c1cccnc1	?	?	-16%	?	?	-2
O=C(NCCCSc1ccccc1)c1cnc(Cl)c(Cl)c1	-5%	-25%	-7%	?	-27%	-94*
CCOc1ccc2c(n1)CCN(C(=O)C1(c3ccc(OC)cc3)CC1)C2	.	.	.	44%	.	.
COc1cccc(C(=O)NC2CCCc3c2cnn3-c2cc(C)cc(C)c2)c1 (stereo unspecified)	-14%	?	-20%	0%	?	-58*
CC(C)c1ccc(S(=O)(=O)/N=C2/C=C(Sc3ncn[nH]3)C(=O)c3ccccc32)cc1	2.9µM*	3.3µM*	4.6µM*	.	2.6µM*	-100*
Oc1ccc(/C=N/Nc2ccnc3cc(Cl)ccc23)c(O)c1O	3%	?	-5%	?	?	11
Cc1[nH]c2c(C(=O)N(C)C3CCS(=O)(=O)C3)cccc2c1C (stereo unspecified)	.	.	.	5%	.	.
N#C/C(=N\O)c1nc2ccccc2s1	7%	0%	-3%	1%	3%	55
